# Screen size: about 350,000 compounds; about 31,000 (8.9%) were called active. Not shown: some 15% with an inconclusive outcome. Calls come from the whole dose curve; as a rule, active = well fitted inhibition curve with a large enough effect; inconclusive = small, poorly fitted or top-dose-only effect; inactive = no such curve, though single readings can be large or run the other way. What follows is part of a selection rich in actives, with near analogues and random picks from the rest.
# Biological target: Histone-lysine N-methyltransferase EHMT2 (Homo sapiens) (UniProt Q96KQ7)
# Sequence (Q96KQ7 913-1193 limits assumed): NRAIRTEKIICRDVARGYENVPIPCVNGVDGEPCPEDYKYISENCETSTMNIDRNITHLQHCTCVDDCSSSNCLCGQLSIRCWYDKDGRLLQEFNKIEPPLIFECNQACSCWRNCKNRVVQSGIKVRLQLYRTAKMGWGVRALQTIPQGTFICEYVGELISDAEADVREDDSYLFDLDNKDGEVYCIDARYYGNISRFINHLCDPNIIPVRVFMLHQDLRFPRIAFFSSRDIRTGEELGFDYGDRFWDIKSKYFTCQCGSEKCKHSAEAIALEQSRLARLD
# Assay: qHTS Assay for Inhibitors of Histone Lysine Methyltransferase G9a; note: nearly all actives have a fitted effect of over 75% in size
# Details: G9a H3K9 monomethylation, AlphaScreen, 2 h; series mostly up to 59 µM; activity, negative = inhibition: at the top concentration
# In short: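 Readings reflect AlphaScreen signal from monomethyl-H3K9 antibody detection. HMT at 20 nM; substrate b-H3K9 500 nM; cofactor SAM 20 uM; 2 h RT reaction; compounds tested as titrations in qHTS with 15 min preincubation.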
# % is set by controls: 0 for no effect and ±100 for the full control effect; potency is the fitted concentration of half-maximal effect.
SMILES,"activity, negative = inhibition",Potency
O=C(C1Cc2ccccc2CN1C(=O)c1ccco1)N1CCN(c2ccccc2)CC1 (configuration not stated),-27.1% (inactive),
CC1(C)Cc2c(sc(NC(=O)C(=O)NCC3CCCO3)c2C(=O)O)CO1 (configuration not stated),21% [at 102 µM] (inactive),
COc1cccc(C(=O)N2CCC(n3nccc3NC(=O)C3CCOC3)CC2)c1 (configuration not stated),-5.15% [at 0.501 µM] (inactive),
O=[N+]([O-])c1ccc(N2CCN(S(=O)(=O)c3ccc4ccccc4c3)CC2)cc1NCc1ccco1,-41.4% (inactive),
Cc1ccc(NC(=O)CCCNC(=O)c2ccc(Cl)cc2)cc1S(=O)(=O)N1CCOCC1,-11.6% (inactive),
CCOC(=O)c1c(CNCc2ccccc2F)c2sc(C)cc2n1C,12% [at 12.7 µM] (inactive),
Cc1ccc(S(=O)(=O)N2CCOCC2)cc1C(=O)Nc1ccccc1N1CCCC1,11% [at 0.501 µM] (inactive),
Brc1ccc(CN2CC[C@H]3C=CCc4cccc(c43)C2)cc1,12.2% [at 2.33 µM] (inactive),
COc1ccc(C2C(C(C)=O)=C(O)C(=O)N2Cc2cccnc2)cc1 (configuration not stated),,20 µM (active)
O=C(CN1CCN(c2ccc(O)cc2)CC1)Nc1ccc(-c2ccccc2)cc1,,11.2 µM (active)
FC(F)(F)c1cc(-c2ccco2)nc(N2CCOCC2)n1,-0.688% (inactive),
Cc1ccc2nc(COc3cccc(NC(=O)c4cccc(Cl)c4)c3)cc(=O)n2c1,15.9% (inactive),
COc1ccc(-c2c(-c3cc(OC)cc(OC)c3)n(C)c3ccc(-c4ccn[nH]4)cc23)cc1,2.71% [at 0.501 µM] (inactive),
Cc1cc(C)c(NC(=O)CN2CCCCCC2)c(C)c1,41.6% [at 0.501 µM] (inactive),
COCCN1C(=O)C(=O)/C(=C(/O)c2ccc(S(=O)(=O)N3CCCCC3)cc2)C1c1ccc(OC)c(OC)c1 (configuration not stated),81.3% [at 102 µM] (inactive),
COc1ccccc1CNC(=O)CCCn1c(=O)c2ccccc2n(CC(=O)Nc2ccc(C)cc2Cl)c1=O,3.86% (inactive),
COc1ccc(OC)c(-c2csc(NC(=O)COC(=O)C3CC3)n2)c1,-10.3% (inactive),
FC(F)(F)c1cc(Nc2nc3ccccc3c3nncn23)ccc1Cl,21.7% (inactive),
COc1ccc(OC)c(NC(=O)CCN2CCC(C)CC2)c1,-7.48% (inactive),
Cc1ccc(CNC(=O)c2c(O)nc3c(C)cccn3c2=O)cc1,-10.5% (inactive),
CC(=O)N[C@@H](C)C(=O)N1CCC(n2nccc2NC(=O)CCCc2ccccc2)CC1,16.2% [at 102 µM] (inactive),

SMILES,"activity, negative = inhibition",Potency
CNC(=O)c1c(NC(NC(=O)c2ccco2)C(=O)c2ccc(Cl)cc2)sc2c1CCCC2 (configuration not stated),,11.2 µM (active)
CCOC(=O)c1sc(NC(=O)C2CSC3(C)CCC(=O)N23)nc1C (configuration not stated),20.6% [at 12.7 µM] (inactive),
Cc1nnc(SCC(=O)NC2CCCC2)s1,-22.1% (inactive),
O=C(Cc1ccc(S(=O)(=O)N2CCOCC2)s1)NCCOc1ccccc1F,-25.9% [at 12.7 µM] (inactive),
COc1ccc(-c2nc(C)c(CCNC(=O)c3ccc(C(F)(F)F)cc3)s2)cc1OC,-3.85% (inactive),
FC(F)(F)c1nnc2sc(-c3ccco3)nn12,-3.47% (inactive),
CCN(CC)P(=O)(/C(Cl)=C\Nc1c(C)n(C)n(-c2ccccc2)c1=O)N(CC)CC,,31.6 µM (active)
NC(=O)c1ccc(Nc2ccc3c(c2)CCC3)c([N+](=O)[O-])c1,20.1% [at 102 µM] (inactive),
COc1ccccc1CCNC(=O)c1c(C)nn(CC(C)C)c1Cl,46.5% [at 102 µM] (inactive),
COc1ccccc1NC(=O)C1CCCN1S(=O)(=O)c1ccc(Cl)cc1 (configuration not stated),34.2% [at 102 µM] (inactive),
O=C(Nc1ccc(S(=O)(=O)N2CCc3ccccc3C2)cc1)c1ccccc1,46.5% [at 12.7 µM] (inactive),
O=C1NC(c2ccncc2)Nc2sc3c(c21)CCCC3 (configuration not stated),,28.2 µM (active)
CCOc1ccc(CNC(=O)c2cc(=O)[nH]c3ccc(S(=O)(=O)N4CCCCC4)cc23)cc1,1.87% (inactive),
Cc1ccc(C(=O)Nc2ccccc2F)cc1S(=O)(=O)N1CCOCC1,0.422% (inactive),
Cc1c(NC(=S)NCc2ccc(F)cc2)cccc1[N+](=O)[O-],,39.8 µM (active)
Cc1cccc(CC(=O)N2CC(=O)Nc3ccc(F)cc3C2c2ccccc2)c1 (configuration not stated),2.59% (inactive),
O=C(CSCc1cnn(-c2ccccc2)c1-n1cccc1)NCc1ccc(Cl)cc1,-27.5% (inactive),
Cc1nc(C)c(C(=O)Nc2cccc(C)c2C)o1,,44.7 µM (active)
CCc1ccc2oc(-c3ccc(C)c(NC(=O)/C=C/c4ccco4)c3)nc2c1,-28.5% (inactive),
CCCCSCCCNC(=O)C1CCC(CNS(=O)(=O)c2ccc(NC(C)=O)cc2)CC1 (configuration not stated),16.1% [at 102 µM] (inactive),
Cc1occc1C(=O)NC1CCCN(Cc2ccc(CC(C)C)cc2)C1 (configuration not stated),0.764% [at 102 µM] (inactive),

SMILES,"activity, negative = inhibition",Potency
CC(C)c1ccc(NC(=O)Cn2ncc3ccccc32)cc1,16.2% [at 102 µM] (inactive),
O=C(CCCN=C1NS(=O)(=O)c2ccccc21)OCC(=O)c1ccc(F)c(F)c1,,44.7 µM (active)
CCN(CC)c1ccc(NC(=O)CN2CCN(c3ccccn3)CC2)cc1,,44.7 µM (active)
COc1ccc(C2CC(c3ccc(C)cc3)Nc3nc(N)nn32)cc1 (configuration not stated),0.965% [at 102 µM] (inactive),
O=C(COC(=O)c1cc(S(=O)(=O)N2CCOCC2)ccc1Cl)NCCc1ccccc1,-2.95% [at 12.7 µM] (inactive),
CCCc1nnc(NC(=O)c2cccs2)s1,-0.387% [at 12.7 µM] (inactive),
CCN(C(=O)Cn1cnc2sc(C)c(S(=O)(=O)N3CCN(c4ncccn4)CC3)c2c1=O)c1ccccc1F,1.78% (inactive),
O=C1Nc2c(Br)cc(Br)cc2C1(O)N1CCOCC1 (configuration not stated),5.27% [at 12.7 µM] (inactive),
O=C(NCCCN1CCOCC1)c1cc(-c2ccc(Cl)cc2)on1,16.3% (inactive),
O=C(NCC#CCSc1nnc(-c2cccc3ccccc23)o1)c1cccs1,,3.16 µM (active)
CC(C)c1ccc(C2C(C#N)=C(N)Oc3c2oc(CO)cc3=O)cc1 (configuration not stated),10.4% [at 102 µM] (inactive),
C=CCN1C(=O)C(Cc2ccc(OCC)cc2)SC1=Nc1ccc(C(=O)O)cc1 (configuration not stated),10.2% (inactive),
COc1ccc(CN2C(=O)C(C)S/C2=N/N=C/c2ccco2)cc1 (configuration not stated),,50.1 µM (active)
O=S(=O)(Oc1ccccc1C(=S)N1CCOCC1)c1ccc(Cl)cc1,,31.6 µM (active)
CC(C)[C@@H]1NC(=O)c2cc([N+](=O)[O-])cc(I)c2NCCC[C@@H](C(=O)NC(CC(=O)O)C(N)=O)NC(=O)[C@H](CO)NC1=O (some centres not stated),-1.59% [at 102 µM] (inactive),
Cc1ccc(-c2nn3c(=O)cc(CN4CCN(C(=O)Nc5cccc(C(F)(F)F)c5)CC4)nc3s2)cc1,7.31% (inactive),
COc1ccc(S(=O)(=O)N2CCN(CC(=O)NCC3(N4CCOCC4)CCCCC3)CC2)cc1,-3.79% [at 12.7 µM] (inactive),
CC(C)C(=O)Nc1c2c(nn1-c1ccccc1)CSC2,24.7% [at 102 µM] (inactive),
O=C(CSc1nc(-c2ccco2)cc(C(F)(F)F)n1)NCc1cccs1,-1.69% (inactive),
CCCCN(CC)C(=O)c1c[nH]c2ccc(S(=O)(=O)Nc3cccc(OC)c3)cc2c1=O,-23.6% (inactive),

# — PubChem BioAssay AID504332 (National Center for Advancing Translational Sciences (NCATS), 2011)
